Assay results taken from PubChem BioAssay (NCI).
This is part of a sample that, as a whole, favours compounds with a hit. Of some 83,000 tested, about 20% had one in any assay.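 Plates (96-well) were seeded with cells, treated with compound at one concentration, and incubated for 48 hours before percent growth was determined.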 Activity calls are given as the source filed them.

test system: HOP-92 NSCLC; assay: NCI-60 one-dose screen, 48 h (100 = growth as untreated, 0 = no growth, -100 = all killed); conditions: 10 µM unless noted
Description: Growth inhibition of the HOP-92 human Non-Small Cell Lung tumor cell line is measured as a screen for anti-cancer activity. Cells are grown in 96 well plates and exposed to the test compound for 48 hours. Compounds are tested at a single concentration, which is 10^-5 M for most compounds. The reported endpoint is percent growth (GI% or GIPRCNT), where numbers from 0 - 100% represent growth inhibition, and numbers from -100% - 0 represent cell death. For example, a value of 40 represents 60% growth inhibition. A value of 0 means no net growth occurred over the course of the experiment. A value of -40 indicates 40% of cells at the beginning of the experiment died by the end of the experiment. A value of -100 means all cells are dead at the end of the experiment.
NCI-60 Human Tumor Cell Lines Screen was performed using the standard one-dose NCI protocol, which is described in more detail at https://dtp.cancer.gov/discovery_development/nci-60/default.htm.
Compounds with GIPRCNT values below 10 were considered active. Activity score was based on GIPRCNT using the following formula: […]
Score is 0 for GIPRCNT values of 100 or above, 50 for GIPRCNT values of 0, and 100 for GIPRCNT values of -100.

| Structure (SMILES) | growth |
| --- | --- |
| COc1cc2nc(N3CCCC3)nc(NCc3ccccc3)c2cc1OC | 61.4% (inactive) |
| CSc1nc(-c2cccc(NC(=O)CCl)c2)c(C#N)c(=O)n1C | 42.7% (inactive) |
| CC[C@H]1OC(=O)[C@H](C)[C@@H](O[C@H]2C[C@@](C)(OC)[C@@H](O)[C@H](C)O2)[C@H](C)[C@@H](O[C@@H]2O[C@H](C)C[C@H](N(C)C)[C@H]2O)[C@](C)(O)C[C@H](C)CN(C)[C@H](C)[C@@H](O)[C@]1(C)O | 67.5% (inactive) |
| CCCOc1cc2ccccc2cc1C(=O)Nc1nc(N)c2c(ccc3nccc32)[nH]1 | -71.2% (active) |
| CN1CCN(c2nc(NCCCCNc3ccnc4cc(Cl)ccc34)c3ccccc3n2)CC1 | 54.8% (inactive) |
| C#CC(F)(F)[C@]1(O)CC[C@H]2[C@@H]3CCC4=CC(=O)CCC4=C3[C@@H](c3ccc(C(C)=O)cc3)C[C@@]21C | -31.7% (active) |
| CC(=O)c1cc2c(N)c(C(=O)Nc3cccc4ccccc34)sc2nc1C | 61.6% (inactive) |
| COc1cccc(-c2nc3sccn3c2-c2ccnc(NCCCNS(=O)(=O)c3c(Cl)cccc3Cl)c2)c1 | 49.6% (inactive) |
| CCOC(=O)c1sc2nc(-c3cccc(OC)c3)nc(N3CCOCC3)c2c1C | 80.3% (inactive) |
| COc1cc(-c2nn(C)nc2-c2cc3ccccc3s2)cc(OC)c1OC | 64.9% (inactive) |
| COc1ccc(-c2nc3ccc(-c4nc5ccc(N6CCN(c7ccncc7)CC6)cc5[nH]4)cc3[nH]2)cc1OC | 57.8% (inactive) |
| COc1cc2c(cc1-c1c(C)noc1C)ncc1nc(C3CCCCC3)n([C@H](C)COC(F)F)c12 | 34.9% (inactive) |
| Cc1ccc2c(c1)C(=O)/C(=C/c1cccc(OCC(=O)c3ccc(Cl)cc3)c1)CS2 | 61.5% (inactive) |
| Nc1n[nH]c2ccc([C@@H]3Nc4ccc5[nH]ncc5c4[C@H]4C5C=CC(C5)[C@@H]34)cc12 (stereo not given in full) | 61.2% (inactive) |
| N#CN1CCC[C@H]1C(=O)N1CCc2c(-c3[nH]nc4ncccc34)cccc21 | -21.6% (active) |
| CCN1CCC2(CC1)NC(=O)c1c(c3ccc(Cl)c(Cl)c3n1C)C2C#N (stereo not given) | 40.5% (inactive) |
| CN(C)[C@@H]1C(=O)C(C(=O)NCc2nc3[nH]cnc(=S)c3[nH]2)=C(O)[C@@]2(O)C(=O)C3=C(O)c4c(O)cccc4[C@@](C)(O)[C@H]3C[C@@H]12 | 25.2% (inactive) |
| Cc1cc(N2CCCC2)nc(NC2CCCC(Nc3ccnc4cc(Cl)ccc34)C2)n1 (stereo not given) | -82.7% (active) |
| Cc1cc(C)nc(SC2=C(Nc3cccc(Cl)c3)C(=O)N(Cc3ccccc3)C2=O)n1 | -7.47% [30 µM] (active) |
| CCCc1cc(=O)n2c(C(=O)Nc3cccc(C(=O)OCC)c3)c(C(=O)Nc3ccc(F)cc3)sc2n1 | -31.5% [30 µM] (active) |

| Structure (SMILES) | growth |
| --- | --- |
| O=c1cc(CSc2nnc(-c3ccc(F)cc3)o2)c2ccc3ccccc3c2o1 | 92.2% (inactive) |
| CC1CCNC(C)C1 (stereo not given) | 76.3% (inactive) |
| CC(C)(C)N1CCC1CN (stereo not given) | 108% (inactive) |
| C=CCSSC1N=CNc2nc[nH]c21 (stereo not given) | 30.8% (inactive) |
| COc1cccc2c1C(=O)c1c(O)c3c(c(O)c1C2=O)C[C@](O)(C(=O)CO)C[C@H]3O[C@@H]1C[C@@H](NC(=O)CCCCCN(C)C2(c3ccc(F)cc3)CC3CCC2C3)[C@H](O)[C@@H](C)O1 (stereo not given in full) | 51.6% (inactive) |
| CCCCN(CCCC)CCCn1c(-c2ccccc2)ccc1-c1ccccc1 | 44.7% (inactive) |
| CCCOc1ccc2nc(NC(=O)OC)[nH]c2c1 | 37.9% (inactive) |
| N#Cc1c(-c2ccc(Cl)cc2)nc(N=Nc2c(O)[nH]c3ccc(Cl)cc23)nc1N1CCOCC1 | 89.5% (inactive) |
| O=C1c2ccccc2C(=O)c2c(N=Nc3[nH]c(=S)[nH]c3O)cccc21 | 19.8% (inactive) |
| CC1=CC(C)(C)Nc2ccc(Cc3ccc4c(c3)C(C)=CC(C)(C)N4)cc21 | 99.7% (inactive) |
| Clc1ccc2c(NCCCNc3nc(-n4ccnc4)nc4ccccc34)ccnc2c1 | 58% (inactive) |
| C#CCOc1ccc2ncnc(Nc3cccc(CNC(=O)C=C)c3)c2c1 | 93.3% [8.25 µM] (inactive) |
| Cc1ccc(C2Oc3ccccc3C3CC(c4cccs4)=NN32)cc1 (stereo not given) | 81.7% (inactive) |
| O=CNc1ccc2c(c1)Cc1cccc(NC=O)c1-2 | 97.7% (inactive) |
| CCn1c(Cc2ccccc2Nc2c(Cl)cccc2Cl)nnc1SCC(=O)NN1C(=O)/C(=C/c2cc(OC)c(O)c(OC)c2)SC1=S | 11.1% (inactive) |
| O=C(COc1ccc(/C=C2\CSc3ccccc3C2=O)cc1)Nc1nccs1 | 78.8% (inactive) |
| COc1ccc(-c2cc(Nc3ccnc(N4CCOCC4)n3)on2)cc1 | 74.8% (inactive) |
| NC1=C(Cl)C(=O)c2ccc(S(N)(=O)=O)cc2C1=O | -58.1% (active) |
| CN(C)CCCNc1c2ccccc2nc2ccccc12 | 180% (inactive) |
| CCOC(=O)C(C)(C#N)C1C=CCCC1 (stereo not given) | 78.2% (inactive) |
